# PubChem BioAssay (NCI)
# “And” between values parts separate entries of the source, which are not always exact repeats. Equal values may be shown once. This is part of a sample that, as a whole, favours compounds with a hit. Of some 83,000 tested, about 20% had one in any assay.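 The test compound was applied at a single concentration to cells in 96-well plates for 48 hours, and percent growth was recorded.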 Unmarked numbers belong to inactive results. The source made the active and inactive calls. The calls were made as follows: active = growth percent below 10; inactive = the rest.
# Tested on: MDA-MB-468 breast
# Assay: NCI-60 one-dose screen, 48 h (100 = growth as untreated, 0 = no growth, -100 = all killed)
# Details: 10 µM unless noted
row,Structure (SMILES),growth
1,O=C1C=C(Nc2ccccc2)c2ncccc2C1=O,-61.3% (active)
2,CCN(CC)CCNc1ccc(N=Nc2cnc3ccccc3c2)c2ccccc12,-64.5% (active)
3,COc1ccc2c(c1)cn1c3ccc(O)cc3[nH]c(=O)c21,-6.77% (active)
4,CN1C(=O)/C(=C/c2ccc(C(=O)Nc3ncc(Cc4ccc(F)cc4)s3)cc2)SC1=S,25.2%
5,CC1=CC=C(NC(=O)/C=C/c2ccccc2)CC1Nc1nccc(-c2cccnc2)n1 (stereo unspecified),3.07% (active)
6,CCCNc1nc(N(C)O)nc(N(C)O)n1,21.5%
7,COc1cc2c(O)n(CCCn3ccnc3)c3c4cnc5cccc(c(=O)c3c2cc1OC)c54,4.34% (active)
8,COc1ccc2c(c1)c(CC(=O)[Se]CC(=O)O)c(C)n2C(=O)c1ccc(Cl)cc1,86.9%
9,CCOC(=O)c1cnn(-c2ccc(S(N)(=O)=O)cc2)c1N,94.7%
10,Cc1cc(Cl)nc(N(CCCNc2ccnc3cc(Cl)ccc23)Cc2ccco2)n1,0.466% (active)
11,Cc1ccc(C)c(C(O)(c2cc(C)ccc2C)C2(O)CCCCC2)c1,90.5%
12,O=C1C(Br)=C(c2ccccc2)C(=O)C(Br)=C1c1ccccc1,92%
13,COc1c(CCC[P+](c2ccccc2)(c2ccccc2)c2ccccc2)cc2c(c1OC)OCO2,-28% (active)
14,Oc1c(CN2CCCCC2)ccc2cccnc12,72.3% and 81.8%
15,O=c1c2cc(F)ccc2oc2c(NCCNCCO)nc3ccccc3c12,-14.5% (active)
16,CC(C)(C)n1cc(-c2ccnc(NCCCNS(=O)(=O)c3ccc(C(F)(F)F)cc3)c2)c(-c2cccc(O)c2)n1,11.8%
